The panel holds about 79,000 compounds, 15% with a hit somewhere; the sample as a whole holds those more often. Activity calls are given as the source filed them. Cut-off read from the data, not from the text of the source: active = growth inhibition above about 70%; inactive = the rest.
Assay: NCI Yeast Anticancer Drug Screen. Data for the rad50EPP+ strain (AID 151);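 note: 0% = growth of vehicle-treated control cultures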
Conditions: S. cerevisiae rad50 mutant strain, active compounds read high
Experimental: Growth inhibition of yeast strains with defined genetic alterations is measured as a screen for potential anti-cancer activity. Selected strains with alterations in DNA damage repair or cell cycle control were exposed to compounds and growth inhibition was measured relative to vehicle treated controls. The strain used in this assay is rad50EPP+

Measured: growth inhibition

CC(C)(C)c1cc([N+](=O)[O-])cc([N+](=O)[O-])c1O
inactive: at 1.2 µM -54% | at 3.7 µM -54% | at 11.0 µM -44% | at 33.0 µM -25% | at 100.0 µM -13%

CSc1ccccc1[As](C)C
active: at 11.0 µM 74% | at 33.0 µM 98% | at 100.0 µM 99%
inactive: at 1.2 µM 1% | at 3.7 µM 11%

CC1=C(O)C(=O)C=C2C1=CC=C1[C@@]2(C)CCC2(C)[C@@H]3C[C@@H](C)C(=O)C[C@]3(C)CC[C@]12C (stereo not given in full)
inactive: at 1.2 µM 9% | at 3.7 µM 12% | at 11.0 µM 29% | at 33.0 µM 32% | at 100.0 µM 59%

CN(N=O)C(=O)NNC(=O)N(C)N=O
active: at 33.0 µM 93% | at 100.0 µM 95%
inactive: at 1.2 µM 3% | at 3.7 µM 16% | at 11.0 µM 62%

COC(=O)C1c2cc3c(c(O)c2C(O)CC1(C)O)C(=O)c1c(O)cc2c(c1C3=O)OC1OC2(C)C(O)C(N(C)C)C1O (stereo not given)
inactive: at 1.2 µM -1% | at 3.7 µM 18% | at 11.0 µM 39% | at 33.0 µM 61% | at 100.0 µM 65%

Br[Se]c1ccccn1
inactive: at 1.2 µM -9% | at 3.7 µM 59%
active: at 11.0 µM 98% | at 33.0 µM 99% | at 100.0 µM 98%

CC1CC(C)CC(C)C(O)/C(C#N)=C/C=C/CC(C2CCCC2C(=O)O)OC(=O)CC(O)C(C)C1 (stereo not given)
active: at 33.0 µM 93% | at 100.0 µM 97%
inactive: at 1.2 µM -17% | at 3.7 µM 21% | at 11.0 µM 68%

Nc1nc(N)c2c(Cl)c(CNc3ccc(C(=O)NC(CC(=O)O)C(=O)O)cc3)ccc2n1 (stereo not given)
inactive: at 1.2 µM 10% | at 3.7 µM 6% | at 11.0 µM 13% | at 33.0 µM 17% | at 100.0 µM 41%
